Hits are enriched below; roughly 3.3% of the tested compounds scored in any of these assays.
Sm TGR inh: S. mansoni TGR enzyme inhibition | Q962Y6 | purified TGR, DTNB reduction, TNB absorbance 405 nm | Potency, µM (titrated, usually from 114 µM), usual class: inhibitors | 3% of 360,000 active | AID 485364; also: nearly all actives have a fitted effect of over 60% in size
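TGR 20 nM + NADPH 100 uM (dispensed conc.), cpd preinc 15 min RT; start with NADPH (500 uM addition) then DTNB (15 mM addition). Kinetic TNB absorbance, 405 nm filter. Four-parameter Hill fit across titration.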
LmPK inhibitor: blocks Leishmania mexicana pyruvate kinase activity; Q27686; purified LmPK, Kinase-Glo ATP luminescence, 1 h; Potency, µM (doses to about 57.5 µM), hits mostly inhibitors; 0.37% of 290,000 active; AID 1721
Target sequence (Q27686 whole entry, looked up): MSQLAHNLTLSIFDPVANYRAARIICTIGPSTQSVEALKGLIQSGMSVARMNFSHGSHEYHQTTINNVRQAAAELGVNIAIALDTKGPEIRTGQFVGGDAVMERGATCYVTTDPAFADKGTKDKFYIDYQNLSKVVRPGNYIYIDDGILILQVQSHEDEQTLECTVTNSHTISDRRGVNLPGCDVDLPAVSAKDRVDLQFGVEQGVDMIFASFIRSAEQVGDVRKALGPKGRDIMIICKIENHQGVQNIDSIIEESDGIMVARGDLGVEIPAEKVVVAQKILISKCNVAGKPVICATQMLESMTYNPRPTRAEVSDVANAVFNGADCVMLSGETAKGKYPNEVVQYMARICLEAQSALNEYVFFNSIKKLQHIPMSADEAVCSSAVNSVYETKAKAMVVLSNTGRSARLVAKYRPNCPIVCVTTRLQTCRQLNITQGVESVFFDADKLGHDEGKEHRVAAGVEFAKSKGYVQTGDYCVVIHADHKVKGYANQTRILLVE
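qHTS format; LmPK 0.1 nM; substrates PEP 0.5 mM and ADP 0.1 mM. One-hour room-temperature incubation, then coupled luciferase luminescence; 0.5 nM enzyme wells mark activation.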
TbPYK inhibitor: inhibitors of Trypanosoma brucei pyruvate kinase; AID 624173; TbPYK enzyme, Kinase-Glo Plus ATP luminescence, 45 min; Potency, µM (highest dose often 76.8 µM), most hits filed as inhibitors; 0.12% of 410,000 active; also: nearly all actives have a fitted effect of over 50% in size
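Activity of T. brucei pyruvate kinase was followed by Kinase-Glo Plus luminescence after the enzyme reacted 45 min at room temperature with 130 uM ADP (final) and substrate. Test compounds were added before ADP at multiple concentrations.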
SARS PLpro yeast: blocks SARS-CoV papain-like protease in a yeast assay | S. cerevisiae expressing SARS-CoV PLpro, growth rescue | Potency, µM (series often up to 32.9 µM), actives largely listed as activators | 0.19% of 330,000 active; calls by dose curve; also: nearly all actives have a fitted effect of over 55% in size
NS1 function inh: influenza NS1 inhibition; Potency, µM (titrated, usually from 46.1 µM); 0.4% of 270,000 active; calls by dose curve; also: actives are rising curves; nearly all actives have a fitted effect of over 50% in size
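A cell-based growth assay was used: compounds that relieve NS1-induced slow growth of budding yeast raise OD600. Assay medium was yeast nitrogen base with ammonium sulphate and -URA supplement, pH 6.0, with 2% galactose.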
RE007 growth inh: less growth of the S. pombe RE007 Vpr strain. S. pombe RE007 Vpr strain, BacTiter-Glo ATP luminescence, 24 h. 0.21% of 360,000 active. Potency, µM (top dose mostly 92.2 µM), hits mostly inhibitors. AID 651644; active = well fitted falling curve with a large enough effect; inconclusive = small, poorly fitted or top-dose-only effect; inactive = no such curve, though single readings can be large or run the other way; also: nearly all actives have a fitted effect of over 50% in size
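Fission yeast RE007 carrying one integrated HIV-1 vpr copy, seeded at OD 0.01 in PMG+AL medium with 23 nL pinned compound. Grown 24 h at 30 degrees; viability read by BacTiter-Glo luminescence after 5 min.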
Of the large screens only hits and unclear results are named; the others gave an inactive call. Unless noted, calls follow the shape of the dose curve; as a rule, active = well fitted curve in the direction sought with a large enough effect; inconclusive = small, poorly fitted or top-dose-only effect, or another doubt; inactive = no such curve, though single readings can be large; an effect the other way counts as inactive or inconclusive.

COc1ccccc1N1C(=O)NC(=O)/C(=C/c2ccc3c(c2)Cc2ccccc2-3)C1=O	Sm TGR inh 31.6µM
Cn1c(C23CC4CC(CC(C4)C2)C3)n[nH]c1=S	TbPYK inhibitor inconclusive, SARS PLpro yeast 13µM
CC(=O)NS(=O)(=O)c1ccc(NC(=O)c2cc(-c3ccc(C)c(C)c3)nc3ccccc23)cc1	none
CN(Cc1ccccc1)C(=O)CSc1nnc(-c2ccco2)n1-c1ccccc1	Sm TGR inh 31.6µM, RE007 growth inh inconclusive
COC(=O)c1c(NC(=O)CN2CCN(Cc3ccc4c(c3)OCO4)CC2)sc(C)c1C	none (no result: TbPYK inhibitor)
COc1ccc2oc(=O)c(C(=O)N3CCN(C(=O)c4ccccc4)CC3)cc2c1	none
CCOc1ccc(NC(=O)CSc2oc(-c3ccc(C)cc3)nc2S(=O)(=O)c2ccc(C)cc2)cc1	none (no result: LmPK inhibitor, SARS PLpro yeast, NS1 function inh, RE007 growth inh)
CCOC(=O)C1(CCOc2ccccc2)CCN(Cc2ccc(O)c(OCC)c2)CC1	Sm TGR inh 45µM
Nc1ccccc1OCCOc1ccccc1N	none
COc1cc(NC(=O)CCc2c(C)nc3c(-c4ccc(F)cc4)c(C)nn3c2C)cc(OC)c1OC	none (no result: LmPK inhibitor, SARS PLpro yeast, NS1 function inh, RE007 growth inh)
COc1ccc(-c2nc(-c3cccs3)no2)cc1	LmPK inhibitor 15.8µM
CCOc1cc(CN2CCN(c3cccc(C(F)(F)F)c3)CC2)ccc1O	Sm TGR inh 45µM
COc1ccc(C(C)=O)cc1COC(=O)CNC(=O)c1ccccc1F	Sm TGR inh 8.9µM
COC(=O)C1=C(C)NC(=O)NC1c1ccc([N+](=O)[O-])o1 (stereo not drawn)	Sm TGR inh inconclusive (no result: RE007 growth inh)
Cc1cccc2c1-c1sc(C(=O)N(C)c3cccc(C(F)(F)F)c3)cc1CO2	none (no result: LmPK inhibitor, SARS PLpro yeast, NS1 function inh, RE007 growth inh)
O=C(/C=C/c1c(Cl)cccc1Cl)N1CCN(c2ncccn2)CC1	none
CCOc1ccccc1NC(=O)Cn1c(=O)n(Cc2ccc(OC)cc2)c(=O)c2oc3ccccc3c21	none (no result: LmPK inhibitor, SARS PLpro yeast, NS1 function inh, RE007 growth inh)
COc1ccc(OC)c(CNC(=O)c2cc(S(=O)(=O)N3CCC(C)CC3)cn2C)c1	none (no result: LmPK inhibitor, SARS PLpro yeast, NS1 function inh, RE007 growth inh)
COc1cccc(CNC(=O)CN2C(=O)CCn3nc(-c4cn(C)c5ccccc45)cc32)c1OC	Sm TGR inh 16µM (no result: LmPK inhibitor, SARS PLpro yeast, NS1 function inh, RE007 growth inh)
Cc1ccc(N(CC(=O)N2CCN(c3cccc(C)c3C)CC2)S(=O)(=O)c2c(C)nn(C)c2C)cc1	none (no result: LmPK inhibitor, SARS PLpro yeast, NS1 function inh, RE007 growth inh)
CC(C)OC(=O)c1ccc(Cn2nnc3sc4c(c3c2=O)CCCC4)cc1	none (no result: LmPK inhibitor, SARS PLpro yeast, NS1 function inh, RE007 growth inh)
CC(C)COc1ccc(C(=O)Nc2onc3c2CCCC3)cc1	none (no result: LmPK inhibitor, SARS PLpro yeast, NS1 function inh, RE007 growth inh)
CC(=O)n1cc(N(C(=O)CCl)c2ccccc2)c2ccccc21	Sm TGR inh 0.5µM
Cc1ccccc1C(=O)N1CCN(CCc2ccccn2)CC1	none (no result: LmPK inhibitor, SARS PLpro yeast, NS1 function inh, RE007 growth inh)
O=C(CC1Sc2ncnn2C1=O)Nc1ccc(Cl)cc1 (stereo not drawn)	Sm TGR inh 5.6µM (no result: NS1 function inh)
COc1ccc(N(CC(=O)NCc2ccc(F)cc2)C(=O)c2snc(C(N)=O)c2N)cc1	SARS PLpro yeast 15.8µM
O=C(O)c1cccnc1SC1CC(=O)N(c2ccc(OC(F)F)cc2)C1=O (stereo not drawn)	Sm TGR inh 44.7µM
Cc1ccc(-c2nc3c(c(=O)[nH]c(=O)n3Cc3ccccc3)n2C)s1	none (no result: TbPYK inhibitor, RE007 growth inh)
COc1ccc(Cl)cc1NC(=S)Nc1cccnc1	Sm TGR inh 12.6µM
O=Cc1[nH]c2ccccc2c1N(C(=O)CCl)c1ccc([N+](=O)[O-])cc1	Sm TGR inh 3.2µM
COC(=O)C1=C(C)N(Cc2ccco2)C(=O)N[C@@H]1c1ccccc1	Sm TGR inh 35.5µM
CCc1ccc(CNC(=O)CN2C(=O)CSc3c2c(C)nn3-c2ccccc2)cc1	none (no result: LmPK inhibitor, SARS PLpro yeast, NS1 function inh, RE007 growth inh)
Cc1ccccc1N1CC(c2nc3ccccc3n2Cc2ccc(Br)cc2)CC1=O (stereo not drawn)	none (no result: LmPK inhibitor, SARS PLpro yeast, NS1 function inh, RE007 growth inh)
COC(=O)c1ccc2nc(-c3ccc(S(C)(=O)=O)cc3)cn2c1	none (no result: NS1 function inh)
O=S(=O)(Nc1ccc(-c2ccc(N3CCCC3)nn2)cc1)c1cc(F)ccc1F	none (no result: LmPK inhibitor, SARS PLpro yeast, NS1 function inh, RE007 growth inh)
